The values that follow come from PubChem BioAssay (NCI).

About 79,000 compounds went through this panel and 15% of them were active in at least one assay; those are over-represented in the sample as a whole. The source made the active and inactive calls. Cut-off read from the data, not from the text of the source: active = growth inhibition above about 70%; inactive = the rest.

One experiment can be described thus: NCI Yeast Anticancer Drug Screen. Data for the bub3 strain (AID 167). To be noted: S. cerevisiae bub3 mutant strain, at 3.7 µM, active compounds read high. The procedure, abridged: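 Compounds were applied to a genetically altered yeast strain carrying a cell-cycle control defect. Growth inhibition was scored against vehicle-treated controls.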
In the case of `C/C(=N\NC(=S)SCc1ccccc1)c1ccccn1`, the growth inhibition is 20% (inactive).
Same read-out and setting: to `CC[C@@]1(O)C(=O)OCc2c1cc1n(c2=O)Cc2cc3c(N)cccc3nc2-1` belongs -32% (inactive).
On the same count and under the same terms, to `CN(C)c1ccc(Sc2ccc3nc(N)nc(N)c3c2)cc1` belongs -11% (inactive); to `CC(=O)OCCOCNC(=S)N/N=C(\C)c1cnccn1`, 17% (inactive); to `COc1ccc(C2c3cc4c(cc3OC(C)(O)C2C)OCO4)c(OC)c1` (configuration not stated), -1% (inactive).
The same measure, in the same setting: to `COc1cc(C2SCC(=O)N2c2ccc(-c3ccc(-n4c(-c5ccccc5)nc5ccccc5c4=O)cc3)cc2)cc(OC)c1OC` (configuration not stated) belongs 4% (inactive); to `COc1ccc(Br)c(C(=O)Sc2nnnn2-c2cccc(Cl)c2)c1`, 11% (inactive); to `O=C(NNc1ccnc2cc(Cl)ccc12)/C(=C\c1ccccc1Cl)NC(=O)c1ccccc1`, 14% (inactive).
As to `CSC(=S)Nc1cccc(C)n1`, the growth inhibition was -16% (inactive).
Take `O=C(/C=C\c1ccc(Cl)cc1Cl)c1cccs1`: the growth inhibition is 22% (inactive).
The same measure, in the same setting: to `COc1ccc(-c2cn(-c3ccc(I)cc3)c3ncnc(N)c23)cc1` belongs -2% (inactive); to `CN(C)c1ccc(C(C#N)=C(C#N)C#N)cc1`, -5% (inactive).
Still for that read-out and setting: the value for `COc1cc(/C=C2\CCc3ccccc3C2=O)cc(OC)c1OC` was -13% (inactive); that for `CC(C)/C(Cl)=N\OC(=O)Nc1cccc(Cl)c1` was 4% (inactive).
On the same count and under the same terms, the value for `NNC(=O)CCc1ccc2ccc3ccccc3c2c1` was -4% (inactive); that for `COc1ccc(/C(C)=N/OC(=O)c2c(-c3ccccc3Cl)noc2C)cc1CN1CCOCC1` was -7% (inactive); that for `C=CC(C)(O)CCC1C(=C)C(O)CC2C(C)(C)CCCC12C` (configuration not stated) was 7% (inactive).
Take `S=C(Nc1ccc(Cl)c(Cl)c1)SCc1ccc2c(c1)OCO2`: the growth inhibition is 29% (inactive).
Still for that read-out and setting: the value for `S=C(Nc1ccc(Cl)cc1)SC1CCCCC1` was -36% (inactive); that for `Nc1nc(-c2cccnc2)cc(-c2cc(-c3cccnc3)nc(N)n2)n1` was -6% (inactive); that for `COC1=CC(=O)C2C(C1=O)C(c1ccc(Cl)cc1)[C@@H]2C` (some centres not stated) was 53% (inactive).
Still for that read-out and setting: the value for `c1ccc(-c2nc3cccnc3s2)cc1` was 0% (inactive); that for `O=[N+]([O-])c1cc(CCl)ccc1CCl` was 2% (inactive).
The same measure, in the same setting: the value for `COc1ccc(/C=C2\SC(=S)N(/C=C/c3nc4ccccc4[nH]c3=O)C2=O)cc1OC` was 4% (inactive).
On to `CCCN(CCC)CC(O)c1cc(-c2ccc(Cl)cc2)nc2c(C)c(Cl)ccc12` (configuration not stated), for which the growth inhibition is -6% (inactive).
On the same count and under the same terms, the value for `O=C(Nc1ccccc1)OCCc1ccc(Cl)c(Cl)c1` was 2% (inactive); that for `CC(O)C(O)C(O)C(/C=N\Nc1ccccc1)=N/Nc1ccccc1` (configuration not stated) was -3% (inactive); that for `C#CCCCc1ccccc1` was -33% (inactive).
The same measure, in the same setting: the value for `CC(=O)Cc1ccc[cH-]1.[Fe+2].c1cc[cH-]c1` was -10% (inactive).
Still for that read-out and setting: the value for `Cc1cc(I)ccc1N` was -7% (inactive); that for `CC(C)(CN1CCCCC1)C(=O)CC(SCCS(=O)(=O)O)c1ccc(Br)cc1` (configuration not stated) was 6% (inactive).
Regarding `C[Si](C)(C)CNC(=O)OCc1ccccc1`, the growth inhibition is 15% (inactive).
The same measure, in the same setting: to `CC(C(=O)N1C(=O)N(C(=O)[C@H](C)C(O)c2ccccc2)[C@H](c2ccccc2)[C@H]1c1ccccc1)[C@@H](O)c1ccccc1` (some centres not stated) belongs -3% (inactive).
As for `Oc1cccc2c(Cl)ccnc12`, the growth inhibition was 54% (inactive).
Same read-out and setting: to `O=C1C=CC(=C(c2ccccc2)c2ccccc2)c2ccccc21` belongs 1% (inactive); to `S=C(S)NN1CCOCC1`, 59% (inactive).

The same experiment, now with this note: S. cerevisiae bub3 mutant strain, at 5.0 µM (retest, dose inferred, filed as 0.5), active compounds read high.
As for `C/C(=N\NC(=S)SCc1ccccc1)c1ccccn1`, the growth inhibition is 30% (inactive).
As to `CC[C@@]1(O)C(=O)OCc2c1cc1n(c2=O)Cc2cc3c(N)cccc3nc2-1`, the growth inhibition is -1% (inactive).
As to `CN(C)c1ccc(Sc2ccc3nc(N)nc(N)c3c2)cc1`, the growth inhibition is 27% (inactive).
As to `CC(=O)OCCOCNC(=S)N/N=C(\C)c1cnccn1`, the growth inhibition was -5% (inactive).
The same measure, in the same setting: to `COc1ccc(C2c3cc4c(cc3OC(C)(O)C2C)OCO4)c(OC)c1` (configuration not stated) belongs -4% (inactive); to `COc1cc(C2SCC(=O)N2c2ccc(-c3ccc(-n4c(-c5ccccc5)nc5ccccc5c4=O)cc3)cc2)cc(OC)c1OC` (configuration not stated), 6% (inactive); to `COc1ccc(Br)c(C(=O)Sc2nnnn2-c2cccc(Cl)c2)c1`, 23% (inactive).
On the same count and under the same terms, the value for `O=C(NNc1ccnc2cc(Cl)ccc12)/C(=C\c1ccccc1Cl)NC(=O)c1ccccc1` was 5% (inactive); that for `CSC(=S)Nc1cccc(C)n1` was 39% (inactive).
For the compound `O=C(/C=C\c1ccc(Cl)cc1Cl)c1cccs1`, the growth inhibition is 30% (inactive).
The same measure, in the same setting: the value for `COc1ccc(-c2cn(-c3ccc(I)cc3)c3ncnc(N)c23)cc1` was 12% (inactive); that for `CN(C)c1ccc(C(C#N)=C(C#N)C#N)cc1` was -54% (inactive).
Same read-out and setting: to `COc1cc(/C=C2\CCc3ccccc3C2=O)cc(OC)c1OC` belongs -3% (inactive); to `CC(C)/C(Cl)=N\OC(=O)Nc1cccc(Cl)c1`, -29% (inactive); to `NNC(=O)CCc1ccc2ccc3ccccc3c2c1`, -11% (inactive).
The same measure, in the same setting: the value for `COc1ccc(/C(C)=N/OC(=O)c2c(-c3ccccc3Cl)noc2C)cc1CN1CCOCC1` was 17% (inactive); that for `C=CC(C)(O)CCC1C(=C)C(O)CC2C(C)(C)CCCC12C` (configuration not stated) was 19% (inactive); that for `S=C(Nc1ccc(Cl)c(Cl)c1)SCc1ccc2c(c1)OCO2` was 76% (active).
Take `S=C(Nc1ccc(Cl)cc1)SC1CCCCC1`: the growth inhibition was 17% (inactive).
The same measure, in the same setting: the value for `Nc1nc(-c2cccnc2)cc(-c2cc(-c3cccnc3)nc(N)n2)n1` was -17% (inactive).
Same read-out and setting: the value for `COC1=CC(=O)C2C(C1=O)C(c1ccc(Cl)cc1)[C@@H]2C` (some centres not stated) was 41% (inactive); that for `c1ccc(-c2nc3cccnc3s2)cc1` was 25% (inactive).
Regarding `O=[N+]([O-])c1cc(CCl)ccc1CCl`, the growth inhibition was -17% (inactive).
On the same count and under the same terms, to `COc1ccc(/C=C2\SC(=S)N(/C=C/c3nc4ccccc4[nH]c3=O)C2=O)cc1OC` belongs -14% (inactive).
Take `CCCN(CCC)CC(O)c1cc(-c2ccc(Cl)cc2)nc2c(C)c(Cl)ccc12` (configuration not stated): the growth inhibition was 6% (inactive).
Still for that read-out and setting: to `O=C(Nc1ccccc1)OCCc1ccc(Cl)c(Cl)c1` belongs 6% (inactive).
The same measure, in the same setting: the value for `CC(O)C(O)C(O)C(/C=N\Nc1ccccc1)=N/Nc1ccccc1` (configuration not stated) was -7% (inactive).
Same read-out and setting: the value for `C#CCCCc1ccccc1` was 0% (inactive); that for `CC(=O)Cc1ccc[cH-]1.[Fe+2].c1cc[cH-]c1` was -4% (inactive); that for `Cc1cc(I)ccc1N` was 27% (inactive).
As for `CC(C)(CN1CCCCC1)C(=O)CC(SCCS(=O)(=O)O)c1ccc(Br)cc1` (configuration not stated), the growth inhibition was -4% (inactive).
The same measure, in the same setting: the value for `C[Si](C)(C)CNC(=O)OCc1ccccc1` was 6% (inactive); that for `CC(C(=O)N1C(=O)N(C(=O)[C@H](C)C(O)c2ccccc2)[C@H](c2ccccc2)[C@H]1c1ccccc1)[C@@H](O)c1ccccc1` (some centres not stated) was -27% (inactive).
On to `Oc1cccc2c(Cl)ccnc12`, for which the growth inhibition was 93% (active).
`O=C1C=CC(=C(c2ccccc2)c2ccccc2)c2ccccc21`: the growth inhibition was 53% (inactive).
The same measure, in the same setting: to `S=C(S)NN1CCOCC1` belongs 85% (active).
